# Results from PubChem BioAssay AID588855 (National Center for Advancing Translational Sciences (NCATS), 2011).
# About 5,000 (1.2%) of roughly 410,000 compounds were called active. Not shown: some 13% with an inconclusive outcome. Calls follow the shape of the dose curve; as a rule, active = well fitted inhibition curve with a large enough effect; inconclusive = small, poorly fitted or top-dose-only effect; inactive = no such curve, though single readings can be large or run the other way. The list comes from a sample in which actives are over-represented; it also holds similar structures and randomly drawn compounds. A call without a number means that no potency is given here.
# Assay: qHTS for Inhibitors of TGF-b; also: nearly all actives have a fitted effect of over 65% in size
# Conditions: HepG2 CAGA-GFP TGF-b/SMAD3 reporter, GFP fluorescence, 18 h, TGF-beta stimulated, 500 pg/mL final; series mostly up to 46.1 µM
# Outline: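 HEPG2 CAGA-GFP cells (1000/well, DMEM with 1% FBS) were pre-incubated 2 h at 37 degrees C, given compound by pin tool, then stimulated with TGF-beta at 500 pg/mL final for 18 h before per-cell GFP fluorescence imaging.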
# Potency is read from the fitted curve at half-maximal effect.
row,Compound,Potency
1,CCCCCCC1(C)NC(c2ccc3c(c2)OCO3)=CC(c2ccccc2O)N1 (configuration not stated),inactive
2,COc1ccc(CNS(=O)(=O)c2ccc(-c3cnc(C4CC4)o3)cc2)cc1,inactive
3,Cc1cccc(C)c1NC(=O)CN1CCN(c2ccc(F)cc2)CC1,inactive
4,CCOc1ccc(NC(=O)C2CCN(S(=O)(=O)c3cc(-c4noc(C)n4)ccc3C)CC2)cc1,inactive
5,CCCOc1cccc(C(=O)Nc2cccc(NC(=O)c3ccc(C(C)(C)C)cc3)c2)c1,inactive
6,Cc1ccc(CNC(=O)C2(C(F)(F)F)C/C(=C\CCO)CCCO2)o1 (configuration not stated),inactive
7,CCC(=O)N1N=C(c2ccc(OC)cc2)CC1c1cn(-c2ccccc2)nc1-c1cccs1 (configuration not stated),inactive
8,O=S(=O)(c1ccc(C2CCCCC2)cc1)N1CCN(c2ccc(Cl)c(Cl)c2)CC1,inactive
9,CCc1ccc(CNC(=O)c2cc3cc4ccc(OC)cc4nc3o2)cc1,inactive
10,CC(=O)c1ccc(NS(=O)(=O)c2ccc(-c3cc(C)no3)s2)cc1,inactive
11,COc1ccc(/C=C/c2ccnc3ccccc23)cc1OC,inactive
12,Cc1cccc(CN2Cc3cccc4c3[C@H](C=CC4)CC2=S)c1,inactive
13,COc1ccc(CNC(=O)C[C@H]2C[C@H](C(=O)N3CCOCC3)[C@@]3(CCC4CCCC4)c4[nH]c5ccc(Cl)cc5c4CCN3C2=O)cc1OC,1.78 µM (active)
14,O=C1CSC2(C(=O)N(Cc3ccccc3)c3ccccc32)N1c1cccc(F)c1 (configuration not stated),inactive
15,COc1c(O)ccc2c1CN1CCc3cc4c(cc3C1C2)OCO4 (configuration not stated),14.1 µM (active)
16,CCOc1ccc(CNC(=O)c2ccc3nc(CC)c(CC)nc3c2)cc1OC,inactive
17,CCc1nn(CC(=O)Nc2cc(C)cc(C)c2)c(=O)c2cc3sccc3n12,inactive
18,CN(CCC#N)c1ccc(C=O)cc1,inactive
19,CCOC(=O)c1cc2c(n(-c3ccc(C)cc3)c1=O)CCCC2=O,inactive
20,Oc1ccc(Br)cc1/C=N/Nc1ccccn1,0.562 µM (active)
21,CCc1nccn1S(=O)(=O)c1cc(Br)ccc1Br,inactive
22,CCc1ccc(CNC(=O)C2CCN(c3nn4cc(-c5ccc(F)cc5)nc4s3)CC2)cc1,inactive
23,CC1(C(=O)Nc2cccc3c2CCCC3)CCN1C(=O)C1(c2ccccc2)CC1 (configuration not stated),inactive

row,Compound,Potency
1,CCCCCCCCn1c2c(c(=N)c3c1CCC3)CCCC2,8.91 µM (active)
2,Cc1cccc(NC(=O)c2ccc3nc(C(C)C)oc3c2)c1C,inactive
3,CN(C)Cc1cn(-c2ccccc2)nc1-c1ccccc1,inactive
4,CCc1ccccc1NC(=O)c1cnn(-c2ccc(F)cc2)c1C1CCNCC1,inactive
5,Cc1ccc(Nc2nc(CSc3nnc(-c4ccncc4)n3-c3ccccc3C)cs2)cc1,11.2 µM (active)
6,CC1=C(C(=O)N(C(C)C)C(C)C)CC(CC(=O)NCCCCc2ccccc2)C(=O)N1CCC1=CCCCC1 (configuration not stated),12.6 µM (active)
7,Cn1c(=O)n(C)c2cc(S(=O)(=O)N3CCCc4ccccc43)ccc21,12.6 µM (active)
8,COc1ccc(-c2nc(CN3CCC(C(=O)NCc4ccccc4)CC3)c(C)o2)cc1OC,inactive
9,COC(=O)c1ccc(NC(=O)c2cccc3c2C(=O)N(C2CCCCC2)C3)cc1,inactive
10,O=C(Cc1ccc(Cl)cc1)Nc1ccc2nn(-c3ccc(Cl)cc3)nc2c1,inactive
11,CCCN(CCC)CCNC(=O)Cn1cnc2sc(C)c(S(=O)(=O)N3CCC(C)CC3)c2c1=O,inactive
12,COc1ccc(CNC(=O)CCc2c(C)nn(-c3ccc(N4CCCC4)nn3)c2C)cc1,inactive
13,COc1ccccc1OCCNC(=O)c1cc([N+](=O)[O-])cc([N+](=O)[O-])c1,inactive
14,CC(C)(C)OC(=O)N(Cc1ccco1)S(=O)(=O)c1ccccc1Br,inactive
15,O=C(Cn1c(NCCO)nc2ccccc21)c1ccc(Cl)cc1Cl,inactive
16,CC1=C(C(=O)N2CCOCC2)CC(CC(=O)NCCN2CCOCC2)C(=O)N1CCC1=CCCCC1 (configuration not stated),inactive
17,COCCNS(=O)(=O)c1cc(-c2nn3c(C)nnc3c3ccccc23)ccc1C,inactive
18,CCCOc1ccc(F)cc1-c1cc(C(=O)Nc2ccc(F)c(Cl)c2)[nH]n1,11.2 µM (active)
19,Cn1c(=O)n(C)c2cc(C(=O)Nc3ccc(Br)cc3)ccc21,inactive
20,COc1ccc(C(C)(NC(C)=O)c2nc(-c3ccc(S(C)(=O)=O)cc3)cs2)cc1 (configuration not stated),inactive
21,CN1c2ccc(C=O)c3c(C=O)ccc(c23)N(C)C1(C)C,20 µM (active)
22,CCN(CC)C(=O)C1=C(C)N(Cc2ccc(F)cc2)C(=O)C(CC(=O)NCc2cccc3ccccc23)C1 (configuration not stated),inactive
23,O=C1C[C@@H](c2ccc3ccccc3c2)N1S(=O)(=O)c1ccccc1[N+](=O)[O-],inactive

row,Compound,Potency
1,Cc1cc(C)n(-c2nc(C(F)(F)F)nc3ccccc23)n1,inactive
2,COc1cc(/C=C/C(=O)N2CCc3ccccc3C2)cc(OC)c1OC,inactive
3,CC1CC2=C(CC1/C=N/NC(N)=S)C(C)(C)CCC2 (configuration not stated),10 µM (active)
4,CCC(C)N(C(=O)CSc1nnnn1-c1ccccc1OC)C1CCS(=O)(=O)C1 (configuration not stated),inactive
5,Oc1c(Cl)cc(Cl)c(Cl)c1Cc1c(O)c(Cl)cc(Cl)c1Cl,5.62 µM (active)
6,Cc1ccc(S(=O)(=O)c2c(Nc3cccc(Cl)c3)sc(C(=O)c3ccc4c(c3)OCO4)c2N)cc1,inactive
7,O=C(NCCN1CCOCC1)c1ccc2c(c1)N(Cc1cccc(Cl)c1)C(=O)c1ccccc1S2(=O)=O,inactive
8,Cc1cccc(NC(=O)Cn2c(C(F)(F)F)nc3ccccc32)c1C,inactive
9,Cc1noc(C)c1COc1ccc(C(=O)NCCOc2ccccc2)cc1,inactive
10,CN(C)C(=O)c1nc2ccc(Cl)cn2c1CNCc1cccc(OC(F)(F)F)c1,inactive
11,COc1cc(NC(=O)c2cc(C3CC3)nc3c2c(C)nn3-c2ccccc2)cc(OC)c1,inactive
12,Cc1ccc(-c2nnc(SCc3ccccc3C)o2)cc1,inactive
13,O=C(O)C1CCN(c2ccc([N+](=O)[O-])cc2[N+](=O)[O-])CC1,inactive
14,Cc1nnc(C)n1-c1ccc(C(=O)Nc2cccc(Br)c2)cc1,inactive
15,COc1cc(CN(C(=O)c2ccccc2Br)c2ccccn2)cc(OC)c1OC,inactive
16,CN(C)C1=C2C=CC=CC2/C(=C2/C=Cc3ccccc32)C=C1 (configuration not stated),inactive
17,COc1ccc(N(Cc2ccc(N(C)C)cc2)C(=O)c2ccc(S(C)(=O)=O)cc2)cc1,inactive
18,Cc1cccc(NC(=S)NCc2ccc3[nH]c4c(c3c2)CCCC4)c1,25.1 µM (active)
19,COc1cccc(Nc2nc(N)c([N+](=O)[O-])c(NCc3ccco3)n2)c1,inactive
20,Cc1ccc(C)c(N2CCN(S(=O)(=O)c3ccc4c(c3)oc(=O)n4C)CC2)c1,inactive
21,CN(C)c1ccc(/C=N\Nc2ccc([N+](=O)[O-])cc2[N+](=O)[O-])cc1Cl,inactive
22,O=Cc1cn(CCOc2ccc(F)cc2)c2ccccc12,3.98 µM (active)
23,COc1ccc2c(c1)Cc1sc(NC(=O)c3ccccc3Br)nc1-2,7.08 µM (active)

row,Compound,Potency
1,O=C(Nc1cc(C(F)(F)F)ccc1Cl)c1nc2ccccc2nc1N1CCCCC1,inactive
2,COc1cccc(-c2cc(C(=O)Nc3ccc(C)cc3)[nH]n2)c1,inactive
3,Cc1ccc(NC(=O)CSc2nc3c([nH]c4ccccc43)c(=O)n2-c2ccccc2)c(C)c1,inactive
4,COC(=O)c1ccc2nc(C3CCCCC3)c(Cc3cccc(F)c3)n2c1,inactive
5,Clc1cccc(Cc2c(-c3cccc(Cl)c3)nc3ccc(Cl)cn23)c1,10 µM (active)
6,O=C(Nc1cccc(Cl)c1)c1csnn1,inactive
7,O=C(CSc1ccccc1)Nc1nnc(/C=C/c2ccccc2)s1,inactive
8,CSc1ccc(CCNC(=O)c2cc(C)nc3c2c(C)nn3-c2cccc(F)c2)cc1,inactive
9,CN1C(=O)c2ccc(C(=O)Nc3ccc(Br)cn3)cc2C1=O,inactive
10,Cc1nn(Cc2ccc(Cl)cc2)c(Cl)c1/C=N/NC(=O)CNc1ccccc1F,inactive
11,O=C(O)c1ccc(Nc2nc(-c3ccccc3)c3cc(Br)ccc3n2)cc1,inactive
12,Cc1ccccc1Cn1nc(C)c(NC(=O)c2cc(-c3ccc(F)cc3)on2)c1C,inactive
13,CCCSC(=S)NC1CCS(=O)(=O)C1 (configuration not stated),11.2 µM (active)
14,Cc1ccc(NC(=O)CSc2nnc3[nH]c(=O)cc(C)n23)cc1Cl,inactive
15,Cc1c(CCO)sc[n+]1CC(=O)c1ccc2ccccc2c1,inactive
16,Cc1oc2c(F)c(F)c(F)c(F)c2c1S(=O)(=O)Nc1cccc(C(F)(F)F)c1,7.08 µM (active)
17,COc1ccc(-n2c(SC)nc3sc4c(c3c2=O)CCN(C(C)=O)C4)cc1,inactive
18,O=C(c1cnn2c1NC(=C1CC1)C=C2C(F)F)N1CCc2ccccc2C1,inactive
19,COc1ccccc1CSc1ncc(-c2ccc([N+](=O)[O-])cc2)[nH]1,12.6 µM (active)
20,O=C(Nc1ccccn1)C1CCN(S(=O)(=O)c2ccccc2)CC1,inactive
21,Cc1cccc([C@@H]2[C@@H]3C(=O)N(Cc4ccccc4)C(=O)[C@@H]3[C@]3(C)C(=O)N(c4ccc(Br)cc4)C(=O)N23)c1,inactive
22,N/C(=N\S(=O)(=O)c1cc(C(F)(F)F)cc(C(F)(F)F)c1)c1cccs1,12.6 µM (active)
23,CCCN(CCC)S(=O)(=O)c1ccc(C(=O)Nc2sc3c(c2C(=O)OC)CCN(CC)C3)cc1,inactive
